This is a sample that favours compounds with a hit; in the whole collection about 19% have one here.
Pf growth 48h: P. falciparum growth inhibition at 48 hours (one generation); Potency, µM (doses to about 28.7 µM), without a hit: at the top dose activity change, negative = inhibition, hits mostly inhibitors; 5.9% of 310,000 active; P. falciparum luciferase growth in erythrocytes, 48 h; note: potency is the fitted concentration of half-maximal effect; % is set by controls: 0 for no effect and ±100 for the full control effect
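Cell-based growth assay: transgenic P. falciparum expressing firefly luciferase, cultured in red cells within RPMI 1640 containing 0.5% w/v Albumax, 24 mM bicarbonate and gentamycin. A drop in luciferase activity indicates inhibition.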
Pf growth 96h: inhibits malaria parasite growth, 96 h. P. falciparum luciferase reporter growth, 96 h. Potency, µM (top dose mostly 28.7 µM), for inactives: top-dose activity change, negative = inhibition, most hits filed as inhibitors. AID 504834. 6.9% of 320,000 active; note: potency is the fitted concentration of half-maximal effect; % is set by controls: 0 for no effect and ±100 for the full control effect
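Two-generation exposure (96 h) targets delayed-death phenotype. Reporter parasites carrying integrated firefly luciferase, in red cells at 2% hematocrit and 0.05% parasitemia final, kept at 37 C, 5% CO2; luminescence loss indicates inhibition.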
Shiga inhibitor: inhibitors of Shiga toxin in Vero cells; Vero cells, Shiga toxin protein synthesis inhibition reporter; inhibition, % at 38.7 µM; 9.2% of 290,000 active; AID 2315; in the data active = inhibition mostly above about 28%, no sharp cut-off; inactive = mostly below about 43%; note: 0% is about no effect
Marburg entry inh: Marburg virus entry inhibition | Marburg virus pseudotyped entry inhibition, cell reporter | Potency, µM (series often up to 37.8 µM), for the others: at the highest dose activity change, negative = inhibition, usual class: inhibitors | 1.8% of 300,000 active | AID 540276; calls by dose curve; tested in HEK293 cells; note: potency is the fitted concentration of half-maximal effect; % is set by controls: 0 for no effect and ±100 for the full control effect
LASV entry inh: inhibitors of Lassa virus binding or cell entry. Lassa virus pseudotype entry inhibition, cell reporter. Potency, µM (series often up to 37.9 µM), inactives show at the highest dose activity change, negative = inhibition, hits mostly inhibitors. 1.2% of 300,000 active; calls by dose curve; tested in HEK293 cells; note: potency is the fitted concentration of half-maximal effect; % is set by controls: 0 for no effect and ±100 for the full control effect; nearly all actives have a fitted effect of over 50% in size
CHX counter: affects cycloheximide protein synthesis inhibition readout, counter-screen | cell reporter, cycloheximide protein synthesis inhibition counterscreen | max response, % | 12% of 300,000 active | AID 2314; in the data active = max response mostly above about 13%, no sharp cut-off; inactive = mostly below about 14%; note: read at 38.3 µM for the half of the compounds with a filed dose; 0% is about no effect
Numbers without * were called inactive; ? = inconclusive; . = not tested or not shown; + = active, no number; ! = a repeat was not active; [ ] = another dose, or the depositor's remark. Unless noted, calls come from the whole dose curve; as a rule, active = well fitted inhibition curve with a large enough effect; inconclusive = small, poorly fitted or top-dose-only effect, or another doubt; inactive = no such curve, though single readings can be large or run the other way.

SMILES	Pf growth 48h	Pf growth 96h	Shiga inhibitor	Marburg entry inh	LASV entry inh	CHX counter
COc1ccccc1CNC(=O)COC(=O)Cc1c(F)cccc1Cl	5%	12%	16	15%[46.1 µM]	19%	8
COC(=O)C1CN(C#N)N(c2ccc(Cl)cc2)C12c1ccccc1-c1ccccc12 (stereo unspecified)	3.3µM*	18%	-15	?	11µM*	-9
CCc1cc(=O)oc2cc(OCC(=O)N3CCC(C(N)=O)CC3)ccc12	6%	?	-9	.	.	-4
Cc1cccc(/C=N/NC(=O)NC2CCCCC2)c1	20%	?	69*	-21%	?	39*
Cn1c2c(c(=O)c3ccccc31)CCCC2	-10%	?	-9	20%	-9%	-2
O=C(O)c1ccc(-c2sc(Nc3ccccc3)n[n+]2-c2ccc(F)cc2)cc1	21%	30%	-5	.	.	-2
O=C(NNC(=O)c1ccc(O)c(Cl)c1)c1cccc(S(=O)(=O)N2CCOCC2)c1	-1%	38%	.	10µM*	-20%	.
O=C(O)c1ccc(OCc2ccc(C(=O)O)o2)cc1	12%	104%	32	16%[46.1 µM]	19%[46.1 µM]	15*
O=C(Nc1ccc(N2CCN(Cc3ccccc3)CC2)cc1)c1ccco1	?	10%	65*	-23%	-7%	13*
O=C(Nc1nnc(CSCc2ccccc2F)s1)c1cccc([N+](=O)[O-])c1	19%	13µM*	-9	0%	2%	-3
Cc1ccc(C(=O)NCCn2cc(SCC(=O)N3CCOCC3)c3ccccc32)cc1	1%	11%	-4	-1%	.	-2
CCN(c1cccc(C)c1)c1nc2ccsc2c(=O)s1	8%	8.3µM*	-24	?	?	-1
CC(O)[C@H]1CN=C(N)N1CCc1cc(C(F)(F)F)cc(C(F)(F)F)c1 (stereo partly specified)	?	59%	2	.	.	-6
COc1ccc(CCN2C(=O)c3[nH]nc(-c4ccccc4O)c3C2c2cccc(OC)c2)cc1 (stereo unspecified)	.	.	.	13µM*	?	.
Cc1nc2ccccc2c(=O)n1/N=C/c1ccccc1Cl	68%	67%	72*	?	?	33*
CC1CC(C)CN(C(=O)/C=C/c2ccc([N+](=O)[O-])s2)C1 (stereo unspecified)	-114%	9.3µM*	50	.	.	5
Cc1ccc(OC(=O)c2ccc(Cl)c([N+](=O)[O-])c2)cn1	4%	?	-2	.	.	-3
COc1ccc(NC(=O)CSc2nc(O)cc(=O)[nH]2)c(OC)c1	19%	27%	10	.	.	-2
CCC(=O)NC1=C(Cl)C(=O)C(NC(=O)CC)=C(Cl)C1=O	7.4µM*	4.7µM*	5	.	.	14*
CC1(C(=O)NNC(=O)c2ccc(=O)oc2)CC1Br (stereo unspecified)	65%	79%	24	?	0%	13*
O=C(N=C1c2ccccc2CN1c1ccccc1)c1cccc([N+](=O)[O-])c1	67%	85%	35	?	30%	18*
CC1Cc2ccccc2N1Cc1cccc([N+](=O)[O-])c1 (stereo unspecified)	-10%	-2%	-8	?	-2%	9
COc1ccc(C)cc1-n1c(C)cc(C=O)c1C	?	0%	-8	-10%[46.1 µM]	-16%	3
CCCNC(=O)CN1C(=O)COc2ccc(S(=O)(=O)N3CCCCCC3)cc21	-8%	-5%	-3	2%[46.1 µM]	12%[46.1 µM]	-4
COc1ccc(NC(=O)Cn2nnc(-c3ccccc3NC(=O)c3cccs3)n2)cc1	1.9µM*	?	-14	?	?	-2
SMILES	Pf growth 48h	Pf growth 96h	Shiga inhibitor	Marburg entry inh	LASV entry inh	CHX counter
COc1ccc(S(=O)(=O)n2nc(OC(=O)c3ccco3)cc2N)cc1	51%	?	9	14%	4%	-1
Cc1nnc(SCC(=O)NC(C)(C)C)n1NCc1c(F)cccc1Cl	10%	2.3µM*	-1	0%[46.1 µM]	5%	-6
COc1ccc(C(=O)NC(C(=O)OCC(=O)Nc2sccc2C(N)=O)C(C)C)cc1 (stereo unspecified)	12µM*	-15%	.	.	.	.
N/C(=N\OC(=O)c1ccc(OCC(F)(F)F)nc1)c1ccc(Cl)cc1	-37%	?	-4	-5%[46.1 µM]	24%	-1
Cc1ccc(Nc2c(-c3ccco3)nc3ccccn23)cc1	?	38%	97*	?	5%	30*
COc1cc(C(=O)NCc2nc3cccnc3n2Cc2ccc(C)cc2)cc(OC)c1OC	.	.	.	.	6%[46.1 µM]	.
C(=N\N1CCN(c2ccccn2)CC1)/c1cccc2ccccc12	29%	16%	43*	-1%[46.1 µM]	0%	17*
Cc1ccc(OC(=O)CCN2C(=O)c3ccccc3C2=O)cc1C	0%	317%	-7	17%[46.1 µM]	15%	-7
C/C(=N\NC(=O)C1CCCN(S(=O)(=O)c2ccccc2)C1)c1cccnc1 (stereo unspecified)	4%	9.3µM*	6	-2%	6%	-2
CCN(CC(=O)Nc1ccc(NC(C)=O)cc1)C(=O)c1ccc2ccccc2c1	0%	41%	.	0%	3%	.
CN=C(Nc1ccc(C(=O)OC)s1)c1ccc(Cl)cc1	-9%	-3%	23	-1%[46.1 µM]	3%	6
CCN(CC)C(=O)C(=O)Nc1ccc(F)c(Cl)c1	54%	-16%	88*	9%[46.1 µM]	15%[46.1 µM]	28*
COC(=O)c1ccccc1NC(=O)C1CCCN(c2ncnc3onc(C)c23)C1 (stereo unspecified)	.	.	.	.	25%[46.1 µM]	.
Cc1[nH]c2ccccc2c1C(=O)C(=O)Nc1ccc2c(c1)OCCO2	-29%	-23%	96*	?	20%[46.1 µM]	34*
O=C(c1cccs1)N1CCCC(c2nc3c(nnn3Cc3cccc(Cl)c3)c(=O)[nH]2)C1 (stereo unspecified)	?	9%	4	8%[46.1 µM]	-6%[46.1 µM]	-4
O=C(/C=C/c1ccccc1F)c1cccc([N+](=O)[O-])c1	18%	23%	+	?	?	21
COC(=O)c1cc(C(=O)OCC(=O)NCc2ccc3c(c2)OCO3)cc([N+](=O)[O-])c1	10%	?	-7	0%	?	-6
Cc1ccc(/C=N/NC(=O)CN2C(=O)CSc3ccccc32)o1	3%	-2%	36	6%	30%	2
CC(C)NC(=O)C1=CC(c2ccc3c(c2)OCO3)=NS(=O)(=O)N1C	.	.	.	5%[46.1 µM]	?	.
O=C(COc1ccccc1[N+](=O)[O-])Nc1ccccc1N1CCCCC1	-8%	-24%	-2	?	?	-3
O=C(Nc1cccc(Br)c1)c1ccc(CN2CCc3ccccc3C2)cc1	-9%	9.3µM*	19	.	.	17*
CCOC(=O)Cn1c(-c2cccnc2)nc(-c2ccccc2)c1-c1ccccc1	4.1µM*	2.3µM*	-10	?	2%[46.1 µM]	-1
Cc1nc2cc(-c3ccc(F)cc3)[nH]n2c(=O)c1C	6%	?	84*	.	.	32*
CN(NC(=S)Nc1ccc(OC(F)F)cc1)C(=S)Nc1ccc(OC(F)F)cc1	28%	55%	-11	8%[46.1 µM]	?	2

Bioassay records deposited in PubChem by National Center for Advancing Translational Sciences (NCATS).
